# In PubChem BioAssay AID1542 (National Center for Advancing Translational Sciences (NCATS), 2009):
# Inconclusive results are not listed. Activity calls are given as the source filed them. Calls follow the shape of the dose curve; as a rule, active = well fitted curve in the direction sought with a large enough effect; inconclusive = small, poorly fitted or top-dose-only effect, or effect the other way, or another doubt; inactive = no such curve, though single readings can be large or run the other way.
# Biological target: Pyruvate kinase PKM (Homo sapiens) (UniProt P14618)
# Sequence (P14618 whole entry, looked up, canonical isoform): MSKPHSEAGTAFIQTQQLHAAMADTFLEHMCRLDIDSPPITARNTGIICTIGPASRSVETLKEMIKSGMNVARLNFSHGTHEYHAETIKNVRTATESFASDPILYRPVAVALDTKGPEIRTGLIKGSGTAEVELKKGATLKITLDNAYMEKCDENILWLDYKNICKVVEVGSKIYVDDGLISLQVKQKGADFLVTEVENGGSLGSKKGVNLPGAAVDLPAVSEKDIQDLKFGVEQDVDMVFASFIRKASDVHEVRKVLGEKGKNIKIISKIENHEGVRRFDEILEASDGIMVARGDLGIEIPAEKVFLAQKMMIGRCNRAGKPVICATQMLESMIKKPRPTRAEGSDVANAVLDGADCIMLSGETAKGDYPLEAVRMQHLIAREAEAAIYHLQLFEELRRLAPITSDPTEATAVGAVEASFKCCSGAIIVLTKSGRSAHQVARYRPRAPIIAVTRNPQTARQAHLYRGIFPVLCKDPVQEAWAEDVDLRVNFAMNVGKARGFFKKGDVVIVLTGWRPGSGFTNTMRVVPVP
# Experiment: Secondary assay for Activators of Human Pyruvate Kinase M1 isoform
# Settings: purified hPK-M1, LDH-coupled NADH fluorescence kinetic; series mostly up to 57.5 µM; activity change, positive = activation: at the top concentration
# Source text: Confirmatory assay NIH Chemical Genomics Center [NCGC] Matthew G. Vander Heiden, M.D., Ph.D. [Harvard Medical School, 77 Avenue Louis Pasteur, Boston, MA 02115] NCGC Assay Overview: Human pyruvate kinase […] (hPK-M1)enzyme was supplied as a highly purified (>95% pure) preparation from Harvard Medical School and a secondary assay was used to evaluate compounds. This assay couples the formation of pyruvate from hPK-R using lactate dehydrogenase (LDH) and NADH. The depletion of NADH is followed in a fluorescent-based kinetic assay that follows the formation of pyruvate to lactate, as catalyzed LDH. Pyruvate kinase substrates, PEP and ADP, were present in the assay at 0.1 mM and 4 mM respectively. In this kinetic assay initial rates were determined by following the fluorescence of NADH depletion.
# NCGC Assay Protocol Summary: Three uL of substrate mix (final concentration, 50 mM Tris-Cl pH 8.0, 200 mM KCl, 15 mM MgCl2, 0.1 mM PEP, 4.0 mM ADP, and 0.2 mM NADH) was dispensed into black-solid 1536 well plates. 23 nL of compounds were delivered by a pin tool and 1 uL of enzyme mix (final concentrations, 10 nM hPK-M1 and 1 uM of LDH) was added. Plates were immediately placed in ViewLux (Perkin Elmer) and NADH fluorescence was determined at 30 second exposure intervals for between 3 and 6 minutes. Data were normalized to the uninhibited controls.
row,SMILES,"activity change, positive = activation"
1,COCCCc1cc(F)c(S(=O)(=O)N2CCN(S(=O)(=O)c3ccc4c(c3)OCCO4)CC2)cc1F,-12% (inactive)
2,Cc1cc2c(s1)c1cnn(Cc3ccc(Cl)cc3)c(=O)c1n2C,-0.421% (inactive)
3,O=C(O)CCc1cc(F)c(S(=O)(=O)N2CCN(S(=O)(=O)c3ccc4c(c3)OCCO4)CC2)cc1F,2.14% (inactive)
4,O=C(O)Cc1cc(F)c(S(=O)(=O)N2CCN(S(=O)(=O)c3ccc4c(c3)OCCO4)CC2)cc1F,19% (inactive)
5,O=C(O)/C=C/c1cc(F)c(S(=O)(=O)N2CCN(S(=O)(=O)c3ccc4c(c3)OCCO4)CC2)cc1F,-16.2% (inactive)
6,C=Cc1cc2c(s1)c1cnn(Cc3ccccc3F)c(=O)c1n2C,-6.78% (inactive)
7,Cc1cc2c(s1)c1cnn(Cc3c(F)c(F)cc(F)c3F)c(=O)c1n2C,9.56% (inactive)
8,Cc1cc2c(s1)c1cnn(Cc3cccc(Cn4ncc5c6sc(C)cc6n(C)c5c4=O)c3F)c(=O)c1n2C,-9.29% (inactive)
9,O=S(=O)(NC1CCN(S(=O)(=O)c2ccc3c(c2)OCCO3)CC1)c1c(F)cccc1F,-0.701% (inactive)
10,Cc1cc2c(s1)c1cnn(Cc3cccc(F)c3)c(=O)c1n2C,14.8% (inactive)
11,CC(C)c1cc2c(s1)c1cnn(Cc3ccccc3F)c(=O)c1n2C,2.22% (inactive)
12,O=S(=O)(c1c(F)cccc1F)C1CCN(S(=O)(=O)c2ccc3c(c2)OCCO3)CC1,-23.9% (inactive)
13,Cc1nc2ccc(S(=O)(=O)N3CCN(S(=O)(=O)c4c(F)cccc4F)CC3)cc2s1,11.1% (inactive)
14,Cn1c2cc(C(=O)O)sc2c2cnn(Cc3ccccc3F)c(=O)c21,-11.8% (inactive)
15,COc1ccc(S(=O)(=O)N2CCN(S(=O)(=O)c3c(F)cccc3F)CC2)cc1,5.64% (inactive)
16,O=S(=O)(c1ccc2c(c1)OCCO2)N1CCN(S(=O)(=O)c2ccc3c(c2)OCCO3)CC1,4.7% (inactive)
17,C[C@H]1CN(S(=O)(=O)c2ccc3c(c2)OCCO3)CCN1S(=O)(=O)c1c(F)cccc1F,14.6% (inactive)
18,O=C(N1CCc2ccc(S(=O)(=O)N3CCN(S(=O)(=O)c4ccc5c(c4)OCCO5)CC3)cc2C1)C(F)(F)F,-17.2% (inactive)
19,Cc1cc2c(s1)c1cnn(Cc3ccc(F)cc3)c(=O)c1n2C,7.03% (inactive)
20,O=S(=O)(c1ccc2c(c1)OCCO2)N1CCN(S(=O)(=O)c2c(F)cccc2F)CC1,8.24% (inactive)

row,SMILES,"activity change, positive = activation"
1,CS(=O)(=O)Nc1cccc(-c2cc(F)c(S(=O)(=O)N3CCN(S(=O)(=O)c4ccc5c(c4)OCCO5)CC3)cc2F)c1,-9.36% (inactive)
2,O=S(=O)(NC1CCC(NS(=O)(=O)c2c(F)cccc2F)CC1)c1ccc2c(c1)OCCO2 (stereo not given),3.43% (inactive)
3,Cn1ccc2cc(S(=O)(=O)N3CCN(S(=O)(=O)c4c(F)cccc4F)CC3)ccc21,14.4% (inactive)
4,O=S(=O)(NCC1CN(S(=O)(=O)c2c(F)cccc2F)C1)c1ccc2c(c1)OCCO2,-5.12% (inactive)
5,O=S(=O)(c1ccc2c(c1)OCCCO2)N1CCN(S(=O)(=O)c2c(F)cccc2F)CC1,4.66% (inactive)
6,COC(=O)c1cc(F)c(S(=O)(=O)N2CCN(S(=O)(=O)c3ccc4c(c3)OCCO4)CC2)cc1F,-0.231% (inactive)
7,Cn1c2cc(S(C)(=O)=O)sc2c2cnn(Cc3ccccc3F)c(=O)c21,23.4% (inactive)
8,O=S(=O)(c1ccc2c(c1)OCCO2)N1CCN(S(=O)(=O)c2ccc3nc(Cl)c(Cl)nc3c2)CC1,28.8% (inactive)
9,CCOC(=O)/C=C/c1cc(F)c(S(=O)(=O)N2CCN(S(=O)(=O)c3ccc4c(c3)OCCO4)CC2)cc1F,-2.46% (inactive)
10,C[C@@H]1CN(S(=O)(=O)c2c(F)cccc2F)CCN1S(=O)(=O)c1ccc2c(c1)OCCO2,12% (inactive)
11,O=C(O)c1cc(F)c(S(=O)(=O)N2CCN(S(=O)(=O)c3ccc4c(c3)OCCO4)CC2)cc1F,19.7% (inactive)
12,O=S(=O)(c1ccc2c(c1)OCCO2)N1CCN(S(=O)(=O)c2cc(F)c(Br)cc2F)CC1,-15.8% (inactive)
13,O=c1[nH]c2ccc(S(=O)(=O)N3CCN(S(=O)(=O)c4c(F)cccc4F)CC3)cc2[nH]c1=O,-22% (inactive)
14,Cc1cc2c(s1)c1cnn(Cc3ccccc3F)c(=O)c1n2C,1.47% (inactive)
15,Cc1cc2c(s1)c1cnn(Cc3ccc(C(F)(F)F)cc3F)c(=O)c1n2C,9.47% (inactive)
16,COc1ccc(S(=O)(=O)N2CCN(S(=O)(=O)c3ccc4c(c3)OCCO4)CC2)cc1,-6.87% (inactive)
17,C=Cc1cc(F)c(S(=O)(=O)N2CCN(S(=O)(=O)c3ccc4c(c3)OCCO4)CC2)cc1F,-7.75% (inactive)
18,Cc1cc2c(s1)c1cnn(Cc3ccccc3F)c(=O)c1n2Cc1ccccc1F,21.1% (inactive)
19,O=S(=O)(c1ccc2c(c1)OCCO2)N1CCN(S(=O)(=O)c2ccccn2)CC1,-9.53% (inactive)
20,CCOC(=O)CCc1cc(F)c(S(=O)(=O)N2CCN(S(=O)(=O)c3ccc4c(c3)OCCO4)CC2)cc1F,-4.06% (inactive)
